# From PubChem BioAssay (EPA / NIEHS)
# The source made the active and inactive calls. How the source made its calls: active means hit-call score of the fitted dose curve at least 0.9, where 1 is the maximum; inactive means score below 0.9.
# Read-out: TIMP1, TIMP1 (gene 7076)
# Experiment: LTEA_HepaRG_TIMP1: Life Technologies and Expression Analysis (LTEA) Assay for TIMP1 using HepaRG (AID 2283534);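 on outcome: TaqMan qRT-PCR signal normalized to ACTB GAPDH and POLR2A housekeeping genes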
# Conditions: mRNA level, 48 h; actives raise or lower the signal
# Procedure: LTEA_HepaRG is a cell based, multiplexed-readout assay that uses HepaRG, a human liver cell line, with measurements taken at 48 hours after chemical dosing on a 96-well plate.LTEA_HepaRG_TIMP1 is one of 102 assay component(s) measured in the LTEA HepaRG cell culture assay. It is a marker of Cell proliferation, survival, death.Data from the assay component LTEA_HepaRG_TIMP1 was analyzed into 1 endpoint. This assay endpoint, LTEA_HepaRG_TIMP1, was analyzed with bidirectional fitting relative to DMSO as the negative control and baseline of activity. Using a type of inducible reporter, measures of mRNA induction for gain or loss-of-signal activity can be used to understand regulation of transcription factor activity. To generalize the intended target to other relatable targets, this assay endpoint is annotated to the protease inhibitor intended target family, where the subfamily is metalloproteinase inhibitor.
# A total of 1060 chemcials from the ToxCast library were tested in eight-point concentration-response experiments. Cell culture and cytotoxicity assays were conducted at Thermo Fisher Scientific's Custom Services facility (Madison, WI). A single lot of human HepaRG cells (Thermo Fisher Scientific, Frederick, MD) was used for the cell culture experiments. 96-well format collagen type I coated plates of human HepaRG cells were prepared using established methods. Briefly, cryopreserved HepaRG cells were thawed, plated at a density of approximately 100,000 cells/well in HepaRG Thaw, Plate, and General Purpose media (HPRG770, Thermo Fisher Scientific), and incubated for 48 hours. 0.5% DMSO was selected as vehicle control to balance the requisite need of DMSO in HepaRG cultures to maintain differentiation (for example, baseline metabolism, proportions of hepatocytes vs. cholangiocytes), while enabling further hepatic receptor pathway activation (for example, PXR and CAR) in response to chemical exposure. 48 hours after plating, the culture medium was replaced with HepaRG Serum-Free Incudtion Media. Cells were exposed to each test chemical in duplicate and maintained in CO2 incubators for another 48 hours. Chemical plates were thawed to room temperature and 200x concentrations of treatment groups were prepared. 8-point conentration-reponse curves were made with the highest exposure at 100 uM, followed by half-log dilutions, all in 0.5% DMSO. Each test plate contained variouse controls, induction positive controls (1mM phenobarbital), cytotoxicity positive controls ([…] aflatoxin B1), vehicle controls (0.5% DMSO), and total lysis controls (0.5% DMSO). Cell morphology images were taken using an Essen IncuCyte FLR automated microscope, with six 96-well plates imaged in about 24 minutes. Images were captured and exported and JPEG files. Spent culture media was transfered to black-well plates for the LDH assay, and remaining media was sorted at -80 C for later use. Cells were treated with RLT buffer and frozen until shipped for gene expression analysis. Total RNA was isolated from the cell suspension in 75 uL of Buffer RLT (Qiagen, Germantown, MD 20874) by Quintiles/Expression Analysis (Durham, NC) using a custom isolation procedure. Total RNA from each plate well was transferred to a preamplification plate. Fluidigm's 96.96 Dynamic ArrayTM (Fluidigm, Amsterdam, the Netherlands) technology was used for gene expression analyses by quantitative reverse transcription polymerase chain reaction (qRT-PCR, performed by Quintiles/Expression Analysis, Durham, NC)89. Standard TaqManTM Assays (Applied Biosystems/ThermoFisher Scientific, Foster City, CA) were used to assess the expression of 93 genes selected based on their selectivity and sensitivity to important hepatic receptors known to be modulated by environmental chemicals; importance in human hepatocyte functionality; and hepatotoxicity. […]
SMILES,outcome,AC50
O=C(O)c1cccc(N(Cc2cccnc2)c2ccc(OC(F)F)c(OC(F)F)c2)c1,inactive,
O=c1n(CC2CO2)c(=O)n(CC2CO2)c(=O)n1CC1CO1 (stereo not given),inactive,
CCCCC(CC)COC(=O)CCCCCCCCC(=O)OCC(CC)CCCC (stereo not given),inactive,
C=CC(=C)CCC=C(C)C,inactive,
CC(C)(O)c1coc(S(=O)(=O)NC(=O)Nc2c3c(cc4c2CCC4)CCC3)c1,inactive,
CC(C)=CCCC(C)CCO (stereo not given),inactive,
CC(C)=CCC/C(C)=C/CO,inactive,
COc1ccc(/C=C/S(=O)(=O)NC(=O)c2ccc(C)cc2Cl)cc1,inactive,
Oc1ccc2c(c1)-c1ccccc1C2,inactive,
COCCOCCOCCOC,inactive,
O=C1CCCCCN1,inactive,
CCOCCOCCOCCO,inactive,
O=C(NS(=O)(=O)/C=C/c1ccccc1)c1ccc(F)cc1Cl,inactive,
CCOCCO,inactive,
CCCN(C1CCN(C(=O)C2CCNCC2)CC1)[C@@H]1CCc2ccc(OC)cc2C1,inactive,
Cc1ccc(C)c(O)c1,inactive,
CCOC(=O)CC(CC(=O)OCC)(OC(C)=O)C(=O)OCC,inactive,
On1ccccc1=S,inactive,
COC(=O)CC(=O)OC,inactive,
CCCC(=O)OCC,inactive,

SMILES,outcome,AC50
CCOc1cccc(-n2cc(C(=O)N3CCN(c4cc(C(=O)O)c5ccccc5c4)CC3)nc2-c2ccc(C)cc2)c1,inactive,
CC(C)CC(C)(O)C#CC(C)(O)CC(C)C (stereo not given),inactive,
CCCCCCc1ccc(O)cc1O,inactive,
Cc1[nH]cnc1C[C@H]1CCc2c(C)c3ccccc3n2C1=O,inactive,
O=C(O)CCN(C1(C(=O)NO)CCCC1)S(=O)(=O)c1ccc(Oc2ccc(F)cc2)cc1,inactive,
CCc1cc(SCc2sc(-c3ccc(C(F)(F)F)cc3)nc2CN2CCN(c3ccc(OC)cc3)CC2)ccc1OCC(=O)O,,94 µM (active)
COC(=O)c1c(Cl)c(Cl)c(C(=O)OC)c(Cl)c1Cl,inactive,
CCOC(=O)COc1ccc2c(c1)CC(NCC(O)c1cccc(Cl)c1)CC2 (stereo not given),inactive,
CCN(C(=O)c1cc(C)cc(OC[C@H](C)Nc2ccncc2)c1)C(C)C,inactive,
Clc1nc(Cl)c(Cl)c(Cl)c1Cl,inactive,
Cc1ccc(S(=O)(=O)O)cc1C,inactive,
O=C(O)CC(O)C(=O)O (stereo not given),inactive,
CCn1nc(Cc2ccccc2)cc1C1CCN(C[C@H]2C[C@H](N(C)[C@@H](C(=O)O)C(C)C)C[C@@H]2c2cccc(F)c2)CC1,inactive,
O=C(O)c1cccc(Oc2ccccc2)c1,inactive,
O=c1[nH]c2ccc(S(=O)CCN3CCC(Cc4ccc(F)cc4)CC3)cc2o1 (stereo not given),inactive,
CCNc1ccccc1,inactive,
Cn1c(=O)cc(Oc2ccc(F)cc2F)c2cnc(NCC(C)(C)O)nc21,inactive,
Cc1ccc(O)cc1,inactive,
CCOC(=O)c1ccc(C2CCC(NC[C@H](O)COc3ccc(O)c(NS(C)(=O)=O)c3)CC2)cc1 (stereo not given in full),inactive,
CC(C)=CCC/C(C)=C\CO,inactive,
